Tests used:
Test in all cases: DAPPL (digital affinity profiling via proximity ligation, sequencing); 10 mM Tris-HCl pH 7.5, 50 mM NaCl, 1 mM DTT, 4% glycerol, room temperature, 30 min; GST-TFs on glutathione beads, 16-mer random dsDNA library, 0.1% formaldehyde crosslink after washing; high values mean tight binding
Details in all cases: protein: recombinant; tags: N-terminal GST; dsDNA, one strand shown
FLI1 = molecular target: T1, FLI1 (Homo sapiens, UniProt Q01543 1-452)
T1 sequence: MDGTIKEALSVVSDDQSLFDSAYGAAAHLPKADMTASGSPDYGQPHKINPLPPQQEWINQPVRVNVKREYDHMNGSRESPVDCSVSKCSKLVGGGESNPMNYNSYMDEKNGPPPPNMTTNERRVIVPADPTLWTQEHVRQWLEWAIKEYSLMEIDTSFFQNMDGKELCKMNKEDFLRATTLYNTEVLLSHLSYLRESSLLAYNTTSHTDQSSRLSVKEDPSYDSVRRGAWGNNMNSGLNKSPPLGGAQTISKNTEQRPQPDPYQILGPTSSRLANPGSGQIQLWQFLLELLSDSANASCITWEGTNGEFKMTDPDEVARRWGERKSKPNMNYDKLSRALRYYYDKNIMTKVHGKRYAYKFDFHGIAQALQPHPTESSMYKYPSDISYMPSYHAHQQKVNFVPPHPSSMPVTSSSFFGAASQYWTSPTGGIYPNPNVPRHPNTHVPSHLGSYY
Procedure, shortened: (§1)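 Binding signal is defined as a hexamer's read frequency for one factor over its frequency for the tag-only sample. To obtain reads, GST-fused human transcription factors were expressed in yeast, captured on glutathione beads, barcoded with DNA and pooled with that sample. Pools met 200 nmole of a 16-mer random double-stranded DNA library in Tris/NaCl/DTT/glycerol buffer for 30 min at room temperature before washing, 0.1% formaldehyde crosslinking, proximity ligation (BsaI/T4 ligase, 1 h, 37 °C), PCR and Illumina NextSeq500 sequencing.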

ELK1 = molecular target: T2, ELK1 (Homo sapiens, UniProt P19419 1-428)
T2 sequence: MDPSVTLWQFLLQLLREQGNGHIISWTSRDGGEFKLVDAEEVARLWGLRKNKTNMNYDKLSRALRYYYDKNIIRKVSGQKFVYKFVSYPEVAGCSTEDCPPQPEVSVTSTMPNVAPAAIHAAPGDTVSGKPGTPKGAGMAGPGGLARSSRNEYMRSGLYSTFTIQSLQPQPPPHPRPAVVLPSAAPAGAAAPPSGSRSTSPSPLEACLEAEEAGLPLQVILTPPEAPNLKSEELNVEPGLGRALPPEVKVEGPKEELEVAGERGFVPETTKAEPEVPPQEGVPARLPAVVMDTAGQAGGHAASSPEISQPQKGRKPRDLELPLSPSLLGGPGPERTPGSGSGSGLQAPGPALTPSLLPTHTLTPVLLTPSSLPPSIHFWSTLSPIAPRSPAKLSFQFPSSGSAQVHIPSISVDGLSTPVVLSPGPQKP
Procedure, shortened: as §1

GABPA = molecular target: T3, GABPA (Homo sapiens, UniProt Q06546 1-454)
T3 sequence: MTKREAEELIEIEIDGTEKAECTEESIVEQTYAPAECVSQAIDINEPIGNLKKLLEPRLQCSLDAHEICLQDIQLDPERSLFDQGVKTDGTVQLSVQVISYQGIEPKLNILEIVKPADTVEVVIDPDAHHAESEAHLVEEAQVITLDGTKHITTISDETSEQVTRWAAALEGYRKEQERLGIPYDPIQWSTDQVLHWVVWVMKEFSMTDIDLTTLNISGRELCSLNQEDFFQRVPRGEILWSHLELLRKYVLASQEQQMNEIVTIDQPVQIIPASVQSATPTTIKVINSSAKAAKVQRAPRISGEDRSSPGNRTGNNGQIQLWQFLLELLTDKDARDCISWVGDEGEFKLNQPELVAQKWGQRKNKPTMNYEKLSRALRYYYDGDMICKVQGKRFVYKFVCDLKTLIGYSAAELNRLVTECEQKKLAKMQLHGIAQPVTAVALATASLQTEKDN
Procedure, shortened: as §1

ERG = molecular target: T4, ERG (Homo sapiens, UniProt P11308 1-479)
T4 sequence: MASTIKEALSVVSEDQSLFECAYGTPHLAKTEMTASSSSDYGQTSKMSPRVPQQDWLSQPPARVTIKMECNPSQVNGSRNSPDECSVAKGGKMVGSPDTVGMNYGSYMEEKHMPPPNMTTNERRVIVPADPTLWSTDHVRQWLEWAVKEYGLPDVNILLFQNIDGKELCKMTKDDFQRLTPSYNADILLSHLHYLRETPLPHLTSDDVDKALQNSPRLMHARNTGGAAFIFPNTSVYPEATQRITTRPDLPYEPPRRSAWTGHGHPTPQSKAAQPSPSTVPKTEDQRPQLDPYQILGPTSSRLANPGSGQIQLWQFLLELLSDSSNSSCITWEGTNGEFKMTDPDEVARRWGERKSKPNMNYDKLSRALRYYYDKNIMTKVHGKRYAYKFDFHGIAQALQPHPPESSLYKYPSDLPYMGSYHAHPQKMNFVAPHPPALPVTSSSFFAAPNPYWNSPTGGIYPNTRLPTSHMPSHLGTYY
Procedure, shortened: as §1

ELF1 = ELF1 (Homo sapiens, UniProt P32519 1-619)
Procedure, shortened: as §1

EHF = molecular target: T5, EHF (Homo sapiens, UniProt Q9NZC4 1-300)
T5 sequence: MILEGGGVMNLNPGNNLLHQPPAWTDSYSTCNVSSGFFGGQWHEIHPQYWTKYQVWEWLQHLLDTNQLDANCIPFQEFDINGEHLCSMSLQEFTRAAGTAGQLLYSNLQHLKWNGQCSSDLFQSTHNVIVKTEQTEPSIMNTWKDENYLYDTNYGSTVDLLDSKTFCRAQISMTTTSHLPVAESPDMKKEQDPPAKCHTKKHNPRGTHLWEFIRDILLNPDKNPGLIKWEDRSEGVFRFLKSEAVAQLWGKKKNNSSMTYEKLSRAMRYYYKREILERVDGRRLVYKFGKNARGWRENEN
Procedure, shortened: as §1

SPI1 = SPI1 (Homo sapiens, UniProt P17947 1-270)
Procedure, shortened: as §1

SPIB = SPIB (Homo sapiens, UniProt Q01892 1-262)
Procedure, shortened: as §1

ELK3 = molecular target: T6, ELK3 (Homo sapiens, UniProt P41970 1-407)
T6 sequence: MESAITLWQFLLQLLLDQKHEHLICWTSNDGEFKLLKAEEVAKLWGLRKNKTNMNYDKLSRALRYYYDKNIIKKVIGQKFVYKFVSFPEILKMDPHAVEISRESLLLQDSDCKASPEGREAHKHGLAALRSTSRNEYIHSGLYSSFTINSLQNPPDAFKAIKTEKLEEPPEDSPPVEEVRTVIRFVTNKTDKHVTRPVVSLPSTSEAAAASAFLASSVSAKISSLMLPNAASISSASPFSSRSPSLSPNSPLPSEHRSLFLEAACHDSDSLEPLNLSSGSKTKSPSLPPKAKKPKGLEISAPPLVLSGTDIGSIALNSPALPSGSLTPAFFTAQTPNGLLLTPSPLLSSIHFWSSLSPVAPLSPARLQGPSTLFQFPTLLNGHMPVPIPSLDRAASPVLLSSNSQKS
Procedure, shortened: as §1

FEV = molecular target: T7, FEV (Homo sapiens, UniProt Q99581 1-238)
T7 sequence: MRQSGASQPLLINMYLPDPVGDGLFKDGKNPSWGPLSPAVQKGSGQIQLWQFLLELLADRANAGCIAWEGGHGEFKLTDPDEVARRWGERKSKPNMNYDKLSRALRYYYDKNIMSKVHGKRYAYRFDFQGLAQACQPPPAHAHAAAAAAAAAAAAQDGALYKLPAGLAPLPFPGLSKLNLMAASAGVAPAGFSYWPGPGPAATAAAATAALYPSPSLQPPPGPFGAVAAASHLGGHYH
Procedure, shortened: as §1

Sequence of ELF1 (P32519 whole entry): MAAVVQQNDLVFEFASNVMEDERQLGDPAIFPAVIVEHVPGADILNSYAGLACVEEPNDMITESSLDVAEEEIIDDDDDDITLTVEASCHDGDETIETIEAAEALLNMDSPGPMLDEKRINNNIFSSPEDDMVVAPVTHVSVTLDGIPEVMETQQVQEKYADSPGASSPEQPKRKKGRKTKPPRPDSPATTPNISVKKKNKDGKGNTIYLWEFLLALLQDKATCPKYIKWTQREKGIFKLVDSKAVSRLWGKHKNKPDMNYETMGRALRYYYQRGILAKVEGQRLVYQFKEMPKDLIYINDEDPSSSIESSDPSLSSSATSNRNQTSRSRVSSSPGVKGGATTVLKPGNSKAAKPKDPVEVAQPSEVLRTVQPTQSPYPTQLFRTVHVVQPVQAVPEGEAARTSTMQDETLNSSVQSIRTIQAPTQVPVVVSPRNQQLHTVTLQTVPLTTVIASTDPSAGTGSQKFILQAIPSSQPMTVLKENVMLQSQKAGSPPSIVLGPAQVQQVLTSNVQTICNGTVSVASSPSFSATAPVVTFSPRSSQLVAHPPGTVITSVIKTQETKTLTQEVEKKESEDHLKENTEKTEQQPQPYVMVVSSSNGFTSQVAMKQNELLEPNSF
Sequence of SPIB (Q01892 whole entry): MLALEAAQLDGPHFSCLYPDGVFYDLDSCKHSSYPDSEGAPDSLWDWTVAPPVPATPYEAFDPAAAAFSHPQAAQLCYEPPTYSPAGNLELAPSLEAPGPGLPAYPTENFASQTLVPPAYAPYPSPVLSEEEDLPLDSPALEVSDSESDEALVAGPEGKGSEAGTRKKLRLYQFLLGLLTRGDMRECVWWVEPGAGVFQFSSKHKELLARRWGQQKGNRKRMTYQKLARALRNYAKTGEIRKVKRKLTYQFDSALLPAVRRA

## TGGCCA
FLI1
  binding signal: 1.1 fold enrichment (6-mer frequency, TF over GST control)
ELK1
  binding signal: 1.09 fold enrichment (6-mer frequency, TF over GST control)
GABPA
  binding signal: 1.16 fold enrichment (6-mer frequency, TF over GST control)
ERG
  binding signal: 1.05 fold enrichment (6-mer frequency, TF over GST control)
ELF1
  binding signal: 1.14 fold enrichment (6-mer frequency, TF over GST control)
EHF
  binding signal: 1.05 fold enrichment (6-mer frequency, TF over GST control)
SPI1
  binding signal: 1.05 fold enrichment (6-mer frequency, TF over GST control)
SPIB
  binding signal: 1.13 fold enrichment (6-mer frequency, TF over GST control)
ELK3
  binding signal: 1.1 fold enrichment (6-mer frequency, TF over GST control)
FEV
  binding signal: 1.13 fold enrichment (6-mer frequency, TF over GST control)

Source: article PMC7862700, “An all-to-all approach to the identification of sequence-specific readers for epigenetic DNA modifications on cytosine”
